The test system of test [1] is Plasmodium falciparum Sir2 (PF13_0152, Sir2A). In words: pfSir2 binders on small-molecule microarrays, primary screen, biochemical, small-molecule microarray, 635 nm fluorescence (AID 1098).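 Also: score merges spot fluorescence intensity with its signal-to-noise ratio.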 The conditions noted are these: small-molecule microarray binding, fluorescence 635 nm; higher = more signal.
A short description of test [2]: small-molecule microarray binders of probe aDKK1, primary screen, biochemical, biotinylated probe, 635/667 nm fluorescence (AID 1099).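 Also: score merges 667nm spot fluorescence with signal to noise across triplicate slides; reference of the scale not given here.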 The conditions noted are these: higher = more signal.
A short description of test [3]: small-molecule microarray binders of probe aCHRDL2, primary screen, biochemical, biotinylated probe, 635/667 nm fluorescence (AID 1100). The conditions noted are these: higher = more signal.
The nature of test [4]: splicing luciferase reporter signal modulators, primary screen, spliceosome inhibition project, cell-based, HEK293, splice +/- reporter (AID 1101).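 Also: HEK293 cells carrying a splicing-competent luciferase reporter gene; test concentration not given here.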 As to conditions: luminescence, 24 h, higher = more signal, called active from +8 up or from −8 down.
Test [5] deals with Fibroblast growth factor 10 (Homo sapiens) (UniProt O15520). As to the kind of experiment: FGF10 binders on small-molecule microarrays, primary screen, biochemical, small-molecule microarray, 635 nm fluorescence (AID 1102). The conditions noted are these: FGF10 binding, fluorescence 635 nm, higher = more signal.
The test system of test [6] is glycogen synthase kinase-3 (GSK3A per assay name; protocol says GSK3B). In words: GSK3 binders on small-molecule microarrays, primary screen, biochemical, small-molecule microarray, 635 nm fluorescence, GSK3A (AID 1103). Also: the record names both GSK3A and GSK3B. As to conditions: small-molecule microarray binding, fluorescence 635 nm; higher = more signal.
For test [7], the target named is Epidermal growth factor receptor (Homo sapiens) (UniProt P00533). In words: EGFR binders on small-molecule microarrays, primary screen, biochemical, small-molecule microarray, 635 nm fluorescence (AID 1104).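 Also: score merges 667 nm emission intensity with spot signal to noise over triplicate slides.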 As to conditions: EGFR binding, higher = more signal.
Test [8] concerns the target Follistatin-related protein 3 (Homo sapiens) (UniProt O95633). As to the kind of experiment: FSTL3 binders on small-molecule microarrays, primary screen, biochemical, small-molecule microarray, 635 nm fluorescence (AID 1105).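 Also: score merges emission near 667 nm and signal to noise per printed spot across three slides.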 As to conditions: FSTL3 binding, higher = more signal.
For test [9], the target named is Dickkopf-related protein 1 (Homo sapiens) (UniProt O94907). As to the kind of experiment: DKK1 binders on small-molecule microarrays, primary screen, biochemical, small-molecule microarray, 635 nm fluorescence scan (AID 1106).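 Also: score merges emission near 667 nm with signal to noise over three replicate slides.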 The conditions noted are these: DKK1 binding, higher = more signal.
Test [10] concerns Inhibin beta A chain (activin A). As to the kind of experiment: INHBA (activin A) binders on microarrays, primary screen, biochemical, small-molecule microarray, 635 nm fluorescence scan (AID 1107).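 Also: mouse activin A protein probed at 4.33 µg/mL on printed slides; score merges bound-protein fluorescence near 667 nm with spot signal-to-noise.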 As to conditions: small-molecule microarray binding, higher = more signal.

The source made the active and inactive calls.

Sequence of Dickkopf-related protein 1 (Homo sapiens) (O94907 whole entry, looked up): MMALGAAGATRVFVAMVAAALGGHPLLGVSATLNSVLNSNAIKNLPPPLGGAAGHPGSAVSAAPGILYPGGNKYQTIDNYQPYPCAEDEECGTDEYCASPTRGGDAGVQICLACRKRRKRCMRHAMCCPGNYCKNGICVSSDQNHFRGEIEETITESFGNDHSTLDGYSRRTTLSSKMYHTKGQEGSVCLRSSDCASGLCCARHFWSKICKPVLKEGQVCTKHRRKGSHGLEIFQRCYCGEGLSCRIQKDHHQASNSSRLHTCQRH
Sequence of Epidermal growth factor receptor (Homo sapiens) (P00533 whole entry, looked up): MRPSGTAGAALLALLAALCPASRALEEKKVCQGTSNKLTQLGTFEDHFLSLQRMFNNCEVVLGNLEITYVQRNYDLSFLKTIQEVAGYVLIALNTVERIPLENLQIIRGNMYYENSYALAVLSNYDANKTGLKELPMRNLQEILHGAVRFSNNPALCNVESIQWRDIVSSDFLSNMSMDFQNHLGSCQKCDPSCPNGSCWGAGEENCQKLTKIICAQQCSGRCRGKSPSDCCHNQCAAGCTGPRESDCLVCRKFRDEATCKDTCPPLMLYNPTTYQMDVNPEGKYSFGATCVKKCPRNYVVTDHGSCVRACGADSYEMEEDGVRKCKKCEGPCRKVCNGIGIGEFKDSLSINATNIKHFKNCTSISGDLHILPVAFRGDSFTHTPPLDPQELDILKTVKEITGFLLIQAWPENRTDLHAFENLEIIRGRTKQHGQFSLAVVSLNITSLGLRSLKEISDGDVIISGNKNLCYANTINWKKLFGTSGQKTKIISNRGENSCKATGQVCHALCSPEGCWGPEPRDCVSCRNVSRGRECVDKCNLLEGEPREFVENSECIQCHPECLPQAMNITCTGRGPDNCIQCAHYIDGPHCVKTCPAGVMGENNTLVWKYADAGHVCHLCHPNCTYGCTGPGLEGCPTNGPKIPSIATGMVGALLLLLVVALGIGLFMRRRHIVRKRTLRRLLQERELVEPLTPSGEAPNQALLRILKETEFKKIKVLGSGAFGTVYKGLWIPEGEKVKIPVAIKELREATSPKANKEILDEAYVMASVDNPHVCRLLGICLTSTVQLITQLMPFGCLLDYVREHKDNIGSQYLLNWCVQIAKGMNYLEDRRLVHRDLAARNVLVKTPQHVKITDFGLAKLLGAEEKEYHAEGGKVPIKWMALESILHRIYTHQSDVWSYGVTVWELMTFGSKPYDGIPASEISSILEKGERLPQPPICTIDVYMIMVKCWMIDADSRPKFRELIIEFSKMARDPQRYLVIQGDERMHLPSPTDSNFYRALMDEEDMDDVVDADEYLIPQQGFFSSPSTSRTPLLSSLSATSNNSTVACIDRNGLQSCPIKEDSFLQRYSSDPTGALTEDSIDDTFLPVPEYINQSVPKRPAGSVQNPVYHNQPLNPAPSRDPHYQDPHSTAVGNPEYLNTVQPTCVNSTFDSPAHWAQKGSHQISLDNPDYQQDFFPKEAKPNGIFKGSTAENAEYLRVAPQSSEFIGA
Sequence of Follistatin-related protein 3 (Homo sapiens) (O95633 whole entry, looked up): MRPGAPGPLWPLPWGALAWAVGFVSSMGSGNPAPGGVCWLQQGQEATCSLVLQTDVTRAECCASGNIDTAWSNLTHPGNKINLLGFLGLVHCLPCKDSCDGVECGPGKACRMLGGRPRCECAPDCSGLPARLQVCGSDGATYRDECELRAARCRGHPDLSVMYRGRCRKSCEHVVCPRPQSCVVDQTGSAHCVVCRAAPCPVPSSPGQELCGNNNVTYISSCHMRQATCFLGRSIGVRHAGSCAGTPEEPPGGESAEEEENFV
Sequence of Fibroblast growth factor 10 (Homo sapiens) (O15520 whole entry, looked up): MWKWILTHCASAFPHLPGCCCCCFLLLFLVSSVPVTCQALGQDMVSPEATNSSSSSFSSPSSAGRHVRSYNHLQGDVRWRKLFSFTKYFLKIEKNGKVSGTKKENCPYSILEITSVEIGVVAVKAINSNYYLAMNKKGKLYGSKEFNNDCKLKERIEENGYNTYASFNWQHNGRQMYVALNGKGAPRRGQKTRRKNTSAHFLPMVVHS

With `O=C1C2C=CC(C(O)c3ccc([N+](=O)[O-])cc3)N(Nc3ccccc3F)C2C(=O)N1c1ccccc1` (stereo not given), the composite z-score in test [1] is 1.22; in test [2], 0.912; in [3], 0.941; in [5] it was 0.436; in [6] it was 0.351; in [7] it was -0.0558. Moreover, the composite z-score was 0.313 in [8], -0.516 in test [9] and 0.941 in test [10]. Besides, the z-score in [4] is 1.02 (inactive).

For the compound `COCCOC(=O)N1C(=O)[C@@]2(c3cc(C#CCCO)ccc31)[C@H](C(N)=O)[C@H]1C(=O)O[C@H](c3ccccc3)[C@H](c3ccccc3)N1[C@@H]2c1ccccc1OCCO`, the composite z-score is 1.59 in [1]; 0.7 in test [2]; 0.694 in test [3]; 0.738 in test [5]; 1.3 in test [6]; 0.375 in [7]. Further, the results for the composite z-score in test [8], in test [9] and in test [10] were 0.911, 0.403 and 0.042, respectively. Besides, the z-score in test [4] is -0.871 (inactive).

Take `C=C(C)[C@@H]1CC=C(C(O)C2C=CC3C(=O)N(c4ccccc4)C(=O)C3N2Nc2ccc([N+](=O)[O-])cc2)CC1` (stereo not given in full): the composite z-score in test [1] was -0.0606; in [2], 0.32; in test [3] it was 0.822; in [5], 1.27; in test [6], 1.31; in test [7] it was 0.613. The results for the composite z-score in test [8], in [9] and in test [10] were 1.44, -0.103 and 0.883, respectively. Further, the z-score in [4] was -0.682 (inactive).

Take `COC(=O)[C@@]1(Cc2ccccc2)[C@H]2c3cc(C(=O)N4CCCC4)n(Cc4ccc(OC)c(OC)c4)c3C[C@H]2CN1C(=O)c1ccccc1`: the composite z-score in test [1] came out at 0.491; in test [2], 1.14; in [3] it was 1.2; in test [5], 0.971; in test [6] it was 1.06; in [7], 0.122. Besides, the figures for the composite z-score in test [8], in test [9] and in [10] were 0.985, -0.823 and 0.763, respectively. Moreover, in test [4], the z-score was -2.9 (inactive).

For `C=CCC(OC(C)=O)[C@@H]1[C@@H](N(Cc2ccc(-c3ccccc3)cc2)C(=O)c2cccc3ccccc23)c2cc(OCCCO)ccc2N1C(=O)Cc1ccc(OC)cc1` (stereo not given in full), the composite z-score in [1] is 0.057; in test [2] it was 0.267; in test [3], 0.516; in [5], 0.345; in test [6], -0.102; in test [7] it was 0.0253. Also, the composite z-score was 0.13 in test [8], -0.113 in test [9] and 1.37 in [10]. For the same compound, in test [4], the z-score was -0.149 (inactive).

`CO[C@H]1O[C@H](CO)[C@@H](OC(=O)Nc2ccc3c(c2)OCO3)[C@H](OC(=O)Nc2ccccc2-c2ccccc2)[C@H]1OC(=O)Nc1ccccc1-c1ccccc1`: the composite z-score in [1] was 0.977; in test [2], 0.446; in test [3] it was 0.591; in test [5], 1.03; in test [6], 1.31; in test [7], -0.294. For the same compound, the composite z-score in test [8] is 0.398; in [9] it was -0.0521; in test [10] it was 0.411. For the same compound, the z-score in [4] is 0.617 (inactive).

As for `C[C@@H]1NC(=O)C([C@@H](C)OCc2ccccc2)NC(=O)[C@@]23C(=O)N[C@@H](Cc4ccccc4)C2[C@H](C)[C@@]2(C)O[C@H]2C3/C=C/C/C=C\CNC1=O` (stereo not given in full), the composite z-score in test [1] is 1.58; in [2] it was -0.76; in [3], -0.751; in [5], 0.224; in [6], -0.297; in test [7], -0.506. The values for the composite z-score in [8], in [9] and in test [10] were 0.11, 0.382 and 1.44, respectively. Further, the z-score in [4] was 0.531 (inactive).

In the case of `CC(C)N1C(=O)c2ccccc2[C@@H](C(=O)NCC(F)(F)F)[C@@H]1c1ccc(CO)cc1`, the composite z-score in test [1] was 0.861; in [2], -0.0674; in test [3] it was 0.53; in [5], -0.746; in test [6], -0.871; in test [7], -0.318. The composite z-score was -0.464 in test [8], -0.459 in test [9] and 0.935 in test [10]. Besides, the z-score in [4] is 0.655 (inactive).

Take `C[C@]1(C(=O)O)c2ccccc2C(=O)N(Cc2cc(F)cc(C(F)(F)F)c2)[C@H]1c1ccc(CO)cc1`: the composite z-score in test [1] was 1.64; in test [2] it was -0.0944; in test [3] it was 0.249; in test [5], 0.139; in test [6] it was -0.429; in test [7], 0.213. Moreover, the composite z-score in [8] is 0.0304; in test [9], -0.336; in test [10] it was 0.561. In addition, the z-score in test [4] was 0.395 (inactive).

Regarding `COc1ccc([Si](C)(C)[C@@H]2[C@@H](CC(=O)N3CCC[C@H]3CO)O[C@]3(C(=O)N(Cc4ccc(N5CCOC5=O)cc4)c4ccccc43)[C@H]2C)cc1`, the composite z-score in test [1] is 1.4; in test [2] it was -0.3; in test [3], 0.135; in test [5] it was 0.25; in [6] it was 0.946; in [7], -0.0626. For the same compound, the composite z-score turned out to be 0.388 in [8], 0.366 in test [9] and 0.0014 in test [10]. Further, the z-score in [4] is -1.58 (inactive).

On to `CN1C(=O)C2C(C1=O)C1C=C(c3ccc(CO)cc3)C2C(C2CC2)N1C` (stereo not given), for which the composite z-score in test [1] was 0.028; in test [2] it was -0.152; in [3] it was 0.0977; in test [5], 0.192; in test [6], 0.249; in [7], 0.35. For the same compound, the composite z-score in test [8] was -0.463; in test [9], -0.143; in [10], 0.304. In addition, the z-score in test [4] is -0.0431 (inactive).

For the compound `NC(=O)N1C(=O)C2C(C1=O)C1C=C(CCCO)C2C(C2CC2)N1Cc1sc2ccccc2c1Cl` (stereo not given), the composite z-score in [1] was 0.903; in test [2], -0.129; in test [3], 0.256; in [5] it was 1.15; in [6] it was 1.09; in test [7], -0.271. The figures for the composite z-score in test [8], in [9] and in [10] were 0.808, 0.158 and 0.303, respectively. The z-score in [4] is 1.01 (inactive).

Regarding `O=C1OCCC=C[C@H]2OC34C=CCN(c5ccc6ccccc6c5)C(=O)[C@H]3N(CCO)C(=O)[C@@H]4C12` (stereo not given in full), the composite z-score was 1.89 in test [1]; -0.886 in test [2]; -0.465 in test [3]; -0.0326 in test [5]; -0.327 in [6]; -0.405 in test [7]. In addition, the values for the composite z-score in [8], in test [9] and in test [10] were -0.114, -0.951 and -0.666, respectively. Besides, in [4], the z-score was -0.502 (inactive).

Consider `CC1CC/C=C\[C@H]2OC34C=CCN(C(C)(C)C)C(=O)[C@H]3N(CCCO)C(=O)[C@@H]4C2C(=O)O1` (stereo not given in full), for which the composite z-score is 0.28 in test [1]; -0.107 in test [2]; 0.4 in test [3]; -0.0987 in test [5]; -0.592 in test [6]; -0.927 in test [7]. The composite z-score in [8] is -0.943; in test [9], -0.863; in test [10], 0.406. The z-score in [4] was 0.964 (inactive).
